# Measurements reported in PubChem BioAssay (EPA / NIEHS).
# Results filed as inconclusive are left out. The source made the active and inactive calls. The calls were made as follows: active = hit-call score of the fitted dose curve at least 0.9, where 1 is the maximum; inconclusive = response in the unintended direction; inactive = score below 0.9.
# Biological target: zebrafish Estrogen Receptor (ESR1), esr1 (gene 259252) (UniProt P57717)
# Assay: ATG_zfER1_XSP1: Attagene TRANS-FACTORIAL Multi-Species (XSP1) HepG2 Assay for zebrafish Estrogen Receptor (ESR1) (AID 2283772)
# How it was run: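 Reporter mRNA induction, gauged via RT-PCR/capillary electrophoresis fluorescence relative to DMSO controls, in HepG2 cells transiently carrying GAL4-UAS reporter units; 24 h dosing.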
# zebrafish Estrogen Receptor (ESR1), esr1 (gene 259252), sequence (P57717 whole entry, looked up): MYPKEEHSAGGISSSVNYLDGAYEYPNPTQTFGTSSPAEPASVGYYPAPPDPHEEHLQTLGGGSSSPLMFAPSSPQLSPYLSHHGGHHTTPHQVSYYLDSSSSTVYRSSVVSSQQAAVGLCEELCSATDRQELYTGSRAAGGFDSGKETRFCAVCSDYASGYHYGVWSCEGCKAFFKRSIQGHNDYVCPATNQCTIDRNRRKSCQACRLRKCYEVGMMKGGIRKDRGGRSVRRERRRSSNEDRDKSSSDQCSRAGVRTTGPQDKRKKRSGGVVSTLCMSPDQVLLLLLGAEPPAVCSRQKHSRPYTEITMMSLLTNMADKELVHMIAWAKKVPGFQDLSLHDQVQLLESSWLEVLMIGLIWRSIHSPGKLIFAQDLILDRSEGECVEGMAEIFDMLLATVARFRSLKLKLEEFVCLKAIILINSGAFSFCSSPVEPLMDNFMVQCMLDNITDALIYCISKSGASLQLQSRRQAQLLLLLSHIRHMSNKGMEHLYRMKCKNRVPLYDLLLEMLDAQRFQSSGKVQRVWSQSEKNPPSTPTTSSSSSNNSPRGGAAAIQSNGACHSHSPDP
SMILES,AC50,outcome
O=C(c1ccc(O)cc1O)c1ccc(O)cc1O,1.38 µM (active),–
CC(C)(c1ccc(O)cc1)c1ccc(O)cc1,1.26 µM (active),–
Oc1ccc(C(c2ccc(O)cc2)C(Cl)(Cl)Cl)cc1,–,inactive
CC(C)CCCCCCc1ccc(O)cc1,2.68 µM (active),–

# Tested on: zebrafish Estrogen Receptor (ESR2B), gene 317733
# Assay: ATG_zfER2b_XSP1: Attagene TRANS-FACTORIAL Multi-Species (XSP1) HepG2 Assay for zebrafish Estrogen Receptor (ESR2B) (AID 2283773)
# How it was run: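 Multiplexed TRANS format in transfected HepG2 liver cells, chimeric NR-Gal4 from zebrafish ESR2B. 24 h dosing; medium contains 3 nM 6-alpha-fluorotestosterone. mRNA induction by RT-PCR/CE, positive direction vs DMSO.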
row,SMILES,AC50
1,O=C(c1ccc(O)cc1O)c1ccc(O)cc1O,0.94 µM (active)
2,CC(C)(c1ccc(O)cc1)c1ccc(O)cc1,0.811 µM (active)
3,Oc1ccc(C(c2ccc(O)cc2)C(Cl)(Cl)Cl)cc1,0.131 µM (active)
4,CCCCC(CC)COC(=O)c1ccccc1C(=O)O (stereo not drawn),62.5 µM (active)
5,CC(C)CCCCCCc1ccc(O)cc1,0.571 µM (active)

# Tested on: frog Estrogen Receptor (ESR2), gene 100174814
# Assay: ATG_frER2_XSP1: Attagene TRANS-FACTORIAL Multi-Species (XSP1) HepG2 Assay for frog Estrogen Receptor (ESR2) (AID 2283774)
# How it was run: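 HepG2, transient MRTU transfection (GAL4-UAS reporters, exogenous NR-Gal4 chimeras); 24 h compound exposure; 3 nM 6α-fluorotestosterone co-added; total RNA → RT-PCR → 6-FAM primer extension → HpaI → CE. Positive direction vs DMSO.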
row,SMILES,AC50
1,O=C(c1ccc(O)cc1O)c1ccc(O)cc1O,0.519 µM (active)
2,CC(C)(c1ccc(O)cc1)c1ccc(O)cc1,0.374 µM (active)
3,Oc1ccc(C(c2ccc(O)cc2)C(Cl)(Cl)Cl)cc1,0.0342 µM (active)
4,CCCCC(CC)COC(=O)c1ccccc1C(=O)O (stereo not drawn),61.8 µM (active)
5,CC(C)CCCCCCc1ccc(O)cc1,0.752 µM (active)

# Tested on: not listed separately
# Assay: ACEA_AR_agonist_AUC_viability: ACEA Biosciences xCELLigence Real-Time Cell Analysis on Androgen Receptor Agonism for Viability (AID 2283775);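 as to AC50: viability read 80 hours after compound addition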
# How it was run: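 22Rv1 cells; impedance growth kinetics; 8-pt 1:4 dilutions from 100 uM top final, ≤0.5% DMSO; n = 2; 80 h read; AUC viability, loss-of-signal vs DMSO.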
SMILES,AC50,outcome
Cc1nn(C)c(Oc2ccccc2)c1C=NOCc1ccc(C(=O)OC(C)(C)C)cc1,13 µM (active),–
C#CCOC(=O)[C@@H](C)Oc1ccc(Oc2ncc(Cl)cc2F)cc1,18.2 µM (active),–
CCN(Cc1c(F)cccc1Cl)c1c([N+](=O)[O-])cc(C(F)(F)F)cc1[N+](=O)[O-],50 µM (active),–
O=C(Nc1ccc([N+](=O)[O-])cc1Cl)c1cc(Cl)ccc1O,0.723 µM (active),–
CN(C)C(=O)Nc1ccc(Cl)c(Cl)c1,–,inactive
COC(=O)CSc1cc(N=c2sc(=O)n3n2CCCC3)c(F)cc1Cl,–,inactive
N[C@@H](Cc1cc(I)c(Oc2ccc(O)c(I)c2)c(I)c1)C(=O)O,12.5 µM (active),–
CC(C)(c1ccc(O)cc1)c1ccc(O)cc1,41.4 µM (active),–
CCCCOC(=O)C(C)Oc1ccc(Oc2ccc(C(F)(F)F)cn2)cc1 (stereo not drawn),43.1 µM (active),–
Oc1ccc(C(c2ccc(O)cc2)C(Cl)(Cl)Cl)cc1,20.9 µM (active),–
CCCCC(CC)COC(=O)c1ccccc1C(=O)O (stereo not drawn),–,inactive
CC(C)(C)[C@@H](O)[C@@H](Cc1ccc(Cl)cc1)n1cncn1,–,inactive
CC(C)CCCCCCc1ccc(O)cc1,10.7 µM (active),–
CCCCCOC(=O)COc1cc(N2C(=O)C3=C(CCCC3)C2=O)c(F)cc1Cl,78.1 µM (active),–
CCCCOC(=O)[C@@H](C)Oc1ccc(Oc2ccc(C(F)(F)F)cn2)cc1,–,inactive
CCSC(=O)N(CC(C)C)CC(C)C,–,inactive
COC(=O)c1ccccc1C(=O)O,–,inactive
O=C(O)C1(C(=O)Nc2ccc(Cl)cc2Cl)CC1,50 µM (active),–
N#CSCSc1nc2ccccc2s1,19.4 µM (active),–

# Tested on: not listed separately
# Assay: ACEA_AR_antagonist_AUC_viability: ACEA Biosciences xCELLigence Real-Time Cell Analysis on Androgen Receptor Antagonism for Viability (AID 2283776);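 also: 22Rv1 human prostate cancer cells growing on impedance electrode plates; area under impedance growth curve at 80 h after dosing as viability; hits lower the growth signal relative to DMSO meaning cytotoxicity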
# How it was run: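 22Rv1 prostate cells, continuous dosing up to 100 uM final (0.5% DMSO max), duplicate plates. Growth measured by impedance; AUC at 80 h, loss of signal vs DMSO.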
SMILES,AC50,outcome
CCN(Cc1c(F)cccc1Cl)c1c([N+](=O)[O-])cc(C(F)(F)F)cc1[N+](=O)[O-],25 µM (active),–
O=C(Nc1ccc([N+](=O)[O-])cc1Cl)c1cc(Cl)ccc1O,0.821 µM (active),–
CCCCC(CC)COC(=O)c1ccccc1C(=O)O (stereo not drawn),–,inactive
CCCCOC(=O)[C@@H](C)Oc1ccc(Oc2ccc(C(F)(F)F)cn2)cc1,–,inactive
COC(=O)c1ccccc1C(=O)O,–,inactive
